Results published in PubChem BioAssay (NCATS).
Records with an inconclusive call do not appear. Active and inactive are the calls of the source. Unless noted, calls follow the shape of the dose curve; as a rule, active = well fitted inhibition curve with a large enough effect; inconclusive = small, poorly fitted or top-dose-only effect; inactive = flat fitted curve, though single readings scatter.

How the values were obtained:
[1] = AP1 Signaling Pathway (AID 357; active = well fitted curve in either direction with a large enough effect, not every such curve was filed as active; also: % is scaled to controls: 0 for no effect and ±100 for the full control effect)
Procedure, shortened: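 ME-180 cells with beta-lactamase reporter under AP-1 response element, stimulated with EC50 EGF; compounds tested in titration series, 5 h at 37 °C. CCF4 substrate added 2.5 h at room temperature; 460/530 nm emission ratio gave %activity and AC50.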

[2] = molecular target: Cytochrome P450 1A2 (Homo sapiens) (UniProt P05177); experiment: p450-cyp1a2 (AID 410; calls by dose curve; also: potency is read from the fitted curve at half-maximal effect;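 as to activity change, negative = inhibition: -100% = full effect of reference inhibitor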)
Sequence of Cytochrome P450 1A2 (Homo sapiens) (P05177 whole entry, looked up): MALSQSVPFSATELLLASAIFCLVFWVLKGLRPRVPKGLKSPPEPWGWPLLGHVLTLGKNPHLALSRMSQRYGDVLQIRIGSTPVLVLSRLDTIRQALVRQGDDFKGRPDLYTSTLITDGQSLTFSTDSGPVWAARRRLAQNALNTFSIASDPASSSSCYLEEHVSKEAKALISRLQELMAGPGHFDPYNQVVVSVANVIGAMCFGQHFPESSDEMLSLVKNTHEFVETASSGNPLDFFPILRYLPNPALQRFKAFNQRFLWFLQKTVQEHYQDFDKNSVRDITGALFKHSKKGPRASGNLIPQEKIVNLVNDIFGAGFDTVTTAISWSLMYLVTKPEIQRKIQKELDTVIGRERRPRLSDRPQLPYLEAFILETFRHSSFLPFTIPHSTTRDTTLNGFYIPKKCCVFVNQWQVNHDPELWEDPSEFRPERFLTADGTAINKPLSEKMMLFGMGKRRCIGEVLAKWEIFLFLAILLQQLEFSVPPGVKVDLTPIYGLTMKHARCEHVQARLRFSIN
Procedure, shortened: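 O-Demethylation of luciferin 6' methyl ether by human CYP1A2 is monitored as luciferase luminescence. Substrate sits at Km (100uM); enzyme is 20nM. Values are scaled to 57 uM furafylline as maximal inhibition.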

[3] = NFAT Signaling Pathway (AID 444; active = well fitted curve in either direction with a large enough effect, not every such curve was filed as active;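 also: carbachol stimulus at about its EC50 of 1 µM final; % is scaled to controls: 0 for no effect and ±100 for the full control effect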); details: Jurkat NFAT-bla M1, carbachol, beta-lactamase ratio, 5 h; at 17.2 µM (top of the series) unless noted
Procedure, shortened: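 Read-out: CCF4 FRET ratio (460 nm/530 nm) after 1 h RT dye loading, used for %activity and AC50 from titration series. Cells: Jurkat NFAT-β-lactamase/M1 line, treated with compound plus 1 uM carbachol for 5 h, 37 °C.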

[4] = Stat Signaling Pathway (AID 446; active = well fitted curve in either direction with a large enough effect, not every such curve was filed as active;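 also: ME-180 cervical cancer cells given 40 pM IL-6 alongside compound; SIE-controlled beta-lactamase reporter measured as 460/530 nm FRET emission ratio; % is scaled to controls: 0 for no effect and ±100 for the full control effect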)
Procedure, shortened: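 Emission at 460 and 530 nm (excitation 405 nm) reports SIE-controlled beta-lactamase in ME-180 cells. Cells received compound with 40 pM IL-6 for 5 hrs at 37 C; data scaled between 300 pM IL-6 and 125 nM JAK-inhibitor controls.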

[5] = molecular target: Glucocorticoid receptor (Homo sapiens) (UniProt P04150); experiment: GR-GFP Redistribution (AID 450;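 active = compounds whose dose series gives a full or clear partial fitted curve of increased nuclear translocation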; also: potency is read from the fitted curve at half-maximal effect); details: U2OS GR-GFP nuclear translocation, laser cytometry, 2 h
Sequence of Glucocorticoid receptor (Homo sapiens) (P04150 whole entry, looked up, the tested form may be a part): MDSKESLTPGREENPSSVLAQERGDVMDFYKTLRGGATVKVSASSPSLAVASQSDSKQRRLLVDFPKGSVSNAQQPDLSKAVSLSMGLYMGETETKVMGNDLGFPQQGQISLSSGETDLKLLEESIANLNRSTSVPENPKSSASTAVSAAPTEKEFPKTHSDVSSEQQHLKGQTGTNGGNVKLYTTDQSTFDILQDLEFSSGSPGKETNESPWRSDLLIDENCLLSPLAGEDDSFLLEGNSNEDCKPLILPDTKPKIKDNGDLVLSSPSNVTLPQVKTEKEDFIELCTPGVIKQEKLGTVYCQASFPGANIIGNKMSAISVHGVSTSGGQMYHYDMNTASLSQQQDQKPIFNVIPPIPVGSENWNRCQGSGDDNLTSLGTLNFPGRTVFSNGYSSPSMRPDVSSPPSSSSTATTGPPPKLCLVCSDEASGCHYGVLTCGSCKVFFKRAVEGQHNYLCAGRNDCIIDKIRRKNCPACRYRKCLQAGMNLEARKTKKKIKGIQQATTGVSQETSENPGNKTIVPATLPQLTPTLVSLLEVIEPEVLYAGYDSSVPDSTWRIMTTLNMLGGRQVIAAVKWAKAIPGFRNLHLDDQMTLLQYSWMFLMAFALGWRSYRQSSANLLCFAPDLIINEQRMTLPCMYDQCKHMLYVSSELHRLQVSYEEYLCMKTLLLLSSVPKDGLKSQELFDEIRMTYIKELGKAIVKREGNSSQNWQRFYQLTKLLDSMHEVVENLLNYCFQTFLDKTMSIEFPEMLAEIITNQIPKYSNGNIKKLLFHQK

[6] = molecular target: Glucocorticoid receptor (Homo sapiens) (UniProt P04150); experiment: GR-EFC Redistribution (AID 451; calls by dose curve; also: potency is read from the fitted curve at half-maximal effect); details: CHO-K1 GR-EFC translocation, beta-gal luminescence, 2 h
Procedure, shortened: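 Translocation of GR-ED fusion to nuclear EA restores b-gal, read by luminescence after 1 h room-temperature detection. Engineered CHO-K1 biosensor cells, 1,000/well, exposed 2 h at 37 C to titrations up to 46 uM final.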

[7] = molecular target: Mitogen-activated protein kinase 10 (Mus musculus) (UniProt Q61831); experiment: JNK3 AlphaScreen Assay (AID 530; active = well fitted curve in either direction with a large enough effect, not every such curve was filed as active;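 also: kinase came from lysate of stimulated human HepG2 cells; signal reports phosphorylation of biotinylated GST-cJun 1-79 at Ser73 with 10 µM ATP; % is scaled to controls: 0 for no effect and ±100 for the full control effect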)
Procedure, shortened: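 qHTS titrations with 15 min compound pre-incubation before adding ATP (10 uM final). Read-out: AlphaScreen of Ser73-phosphorylated biotin-GST-cJun using HepG2 lysate JNK3 activated by IL-1β and TNFα.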

[8] = molecular target: 3',5'-cyclic-AMP phosphodiesterase 4B (Homo sapiens) (UniProt Q07343); experiment: qHTS Assay for Inhibitors of PDE-IV (AID 607; active = well fitted activation curve with a large enough effect in the main read-out, with a control signal flat, not every such curve was filed as active; also: % of control where 0% means no effect)
Sequence of 3',5'-cyclic-AMP phosphodiesterase 4B (Homo sapiens) (Q07343 whole entry, looked up): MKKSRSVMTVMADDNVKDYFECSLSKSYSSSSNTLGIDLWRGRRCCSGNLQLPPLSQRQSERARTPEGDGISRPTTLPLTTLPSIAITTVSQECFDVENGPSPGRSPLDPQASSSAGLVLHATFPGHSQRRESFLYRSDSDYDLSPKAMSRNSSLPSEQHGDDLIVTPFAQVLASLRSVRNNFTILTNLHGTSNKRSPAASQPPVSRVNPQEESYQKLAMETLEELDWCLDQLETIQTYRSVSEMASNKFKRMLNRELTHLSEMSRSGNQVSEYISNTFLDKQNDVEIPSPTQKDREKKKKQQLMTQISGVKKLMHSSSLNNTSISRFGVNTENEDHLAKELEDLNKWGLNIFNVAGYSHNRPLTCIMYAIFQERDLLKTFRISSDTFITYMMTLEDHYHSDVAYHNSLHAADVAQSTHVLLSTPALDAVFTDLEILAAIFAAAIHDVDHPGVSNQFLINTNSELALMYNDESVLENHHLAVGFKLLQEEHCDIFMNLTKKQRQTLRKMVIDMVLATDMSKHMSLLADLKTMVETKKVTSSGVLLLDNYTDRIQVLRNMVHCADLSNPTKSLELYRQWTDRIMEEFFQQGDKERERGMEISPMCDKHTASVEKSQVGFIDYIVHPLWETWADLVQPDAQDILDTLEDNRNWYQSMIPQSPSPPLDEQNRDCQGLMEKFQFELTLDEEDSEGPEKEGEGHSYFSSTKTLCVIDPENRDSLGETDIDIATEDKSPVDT
Procedure, shortened: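 The readout is membrane depolarisation from a cAMP-sensing CNG channel, detected with a potential dye at ex 535/em 590. Cells were HEK293-derived (endogenous PDE-IV) at 1000 cells/well, titrated up to 22.9 uM final.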

[9] = qHTS Assay for Lipid Storage Modulators (AID 1519; calls by dose curve); details: Drosophila S3 cells, BODIPY lipid droplet/cell ratio, laser cytometry, cells loaded with oleic acid; for activity change, negative = inhibition: at 25.7 µM (top of the series)
Procedure, shortened: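 Cells seeded at 5,000 per well were treated with compounds over a concentration series and loaded with oleic acid (400 uM, as added). Lipid droplet fluorescence (488 nm excitation, 500-530 nm channel) was read by laser-scanning cytometry and normalized to 20 uM Triacsin C.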

[10] = molecular target: Ubiquitin carboxyl-terminal hydrolase 1 (Homo sapiens) (UniProt O94782); experiment: Inhibitors of USP1/UAF1: Pilot qHTS (AID 504865);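 also: rhodamine fluorescence freed from ubiquitin-rhodamine substrate followed over time; top concentration of the series differs between compounds; % is scaled to controls: 0 for no effect and ±100 for the full control effect; nearly all actives have a fitted effect of over 35% in size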
Sequence of Ubiquitin carboxyl-terminal hydrolase 1 (Homo sapiens) (O94782 whole entry, looked up): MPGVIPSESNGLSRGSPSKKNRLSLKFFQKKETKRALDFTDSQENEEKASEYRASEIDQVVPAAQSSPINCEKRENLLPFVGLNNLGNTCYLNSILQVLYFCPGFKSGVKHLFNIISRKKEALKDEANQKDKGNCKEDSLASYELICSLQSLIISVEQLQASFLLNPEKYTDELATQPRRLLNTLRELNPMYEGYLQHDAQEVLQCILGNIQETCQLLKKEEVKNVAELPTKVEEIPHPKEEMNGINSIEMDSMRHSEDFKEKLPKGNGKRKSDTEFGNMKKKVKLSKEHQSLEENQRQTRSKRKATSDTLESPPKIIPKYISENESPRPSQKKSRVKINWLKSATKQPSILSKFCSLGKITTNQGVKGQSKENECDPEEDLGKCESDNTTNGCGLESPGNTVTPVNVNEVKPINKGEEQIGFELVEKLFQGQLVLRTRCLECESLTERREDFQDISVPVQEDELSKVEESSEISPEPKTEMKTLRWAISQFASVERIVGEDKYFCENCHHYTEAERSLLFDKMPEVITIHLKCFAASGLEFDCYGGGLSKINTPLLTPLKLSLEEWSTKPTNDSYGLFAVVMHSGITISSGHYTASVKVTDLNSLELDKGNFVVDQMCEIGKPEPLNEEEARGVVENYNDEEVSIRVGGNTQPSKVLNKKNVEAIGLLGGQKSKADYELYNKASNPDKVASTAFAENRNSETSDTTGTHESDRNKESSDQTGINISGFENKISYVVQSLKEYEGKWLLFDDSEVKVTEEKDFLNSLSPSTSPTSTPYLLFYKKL
Procedure, shortened: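 1nM USP1/UAF1 + cpd, 15 min RT; start w/ Ub-Rho 150nM final; kinetic FL 480/540 nm, 6 reads q60 s. Buffer 50mM HEPES pH 7.8, 0.5mM EDTA, 1mM TCEP, 0.01% Tween-20, 0.1 mg/ml BSA.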

[11] = molecular target: Luciferin 4-monooxygenase (Photinus pyralis) (UniProt P08659); experiment: Biochemical firefly luciferase enzyme assay for NPC (AID 624030);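 also: purified P. pyralis luciferase at 10 nM with luciferin and ATP substrate; 0% = DMSO and -100% = full luciferase inhibition by PTC124 control; nearly all actives have a fitted effect of over 70% in size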
Sequence of Luciferin 4-monooxygenase (Photinus pyralis) (P08659 whole entry, looked up): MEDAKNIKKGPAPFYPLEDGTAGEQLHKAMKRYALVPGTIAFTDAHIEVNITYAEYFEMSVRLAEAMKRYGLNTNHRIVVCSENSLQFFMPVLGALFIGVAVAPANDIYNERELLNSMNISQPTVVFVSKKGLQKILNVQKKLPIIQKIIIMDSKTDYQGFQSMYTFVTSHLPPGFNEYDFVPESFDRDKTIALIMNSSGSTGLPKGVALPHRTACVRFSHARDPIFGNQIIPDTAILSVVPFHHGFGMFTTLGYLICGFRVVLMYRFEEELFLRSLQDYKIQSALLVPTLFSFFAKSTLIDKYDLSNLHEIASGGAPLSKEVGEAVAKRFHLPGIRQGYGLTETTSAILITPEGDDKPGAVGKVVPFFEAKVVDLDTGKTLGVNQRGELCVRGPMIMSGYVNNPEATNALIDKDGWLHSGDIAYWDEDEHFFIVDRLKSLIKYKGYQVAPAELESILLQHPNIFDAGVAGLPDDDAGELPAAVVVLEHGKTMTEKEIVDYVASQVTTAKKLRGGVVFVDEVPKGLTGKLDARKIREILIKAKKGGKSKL
Procedure, shortened: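 Direct inhibition of firefly luciferase enzyme (10 nM final, 50 mM Tris Acetate) assessed by luminescence within 5 minutes. Percent activity scaled between DMSO and PTC124 positive control, with concentration-effect curves classified by fit quality and response.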

[12] = qHTS profiling for inhibitors of Plasmodium falciparum proliferation (AID 504749);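 also: 0% = DMSO vehicle and full inhibition = artemisinin control; nearly all actives have a fitted effect of over 60% in size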; details: P. falciparum in erythrocytes, SYBR Green DNA, 72 h, at 12.8 µM (top of the series)
Procedure, shortened: (§1)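 SYBR Green fluorescence of parasite DNA, read after lysis and overnight dark incubation, measured growth over 72 h in erythrocyte culture at 0.3% parasitemia and 2.5% hematocrit. Data normalised to DMSO and 0.29 uM artemisinin, with plate-drift correction.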

C2A = experiment: as above; details: P. falciparum in erythrocytes, SYBR Green DNA, 72 h; series mostly up to 12.8 µM
Procedure, shortened: as §1

CP217 = experiment: as above; details: P. falciparum in erythrocytes, SYBR Green DNA, 72 h; series mostly up to 12.8 µM
Procedure, shortened: as §1

CP238 = experiment: as above; details: P. falciparum in erythrocytes, SYBR Green DNA, 72 h; series mostly up to 12.8 µM
Procedure, shortened: as §1

CP250 = experiment: as above; details: P. falciparum in erythrocytes, SYBR Green DNA, 72 h; series mostly up to 12.8 µM
Procedure, shortened: as §1

CP256 = experiment: as above; details: P. falciparum in erythrocytes, SYBR Green DNA, 72 h; series mostly up to 12.8 µM
Procedure, shortened: as §1

FAB9 = experiment: as above; details: P. falciparum in erythrocytes, SYBR Green DNA, 72 h; series mostly up to 12.8 µM
Procedure, shortened: as §1

JCK = experiment: as above; details: P. falciparum in erythrocytes, SYBR Green DNA, 72 h; series mostly up to 12.8 µM
Procedure, shortened: as §1

SC27B = experiment: as above; details: P. falciparum in erythrocytes, SYBR Green DNA, 72 h; series mostly up to 12.8 µM
Procedure, shortened: as §1

[13] = measured here: cell count channel max response
[14] = measured here: lipid channel max response

CNc1ncnc2c1ncn2[C@@H]1O[C@H](CO)[C@@H](O)[C@@H]1O
inactive: outcome [1] | Potency [2] | activity change, negative = inhibition [3] -5.4% | outcome [4] | Potency [5] > 20.6 µM | Potency [6] > 20.6 µM | Potency [7] | outcome [8] | activity change, negative = inhibition [9] -4.48% | Potency [10]
-24.1%: max response [9, 14]
-18.6%: max response [9, 13]

O=C(NC[C@@H](O)CO)c1c(I)c(C(=O)NC[C@@H](O)CO)c(I)c(N(CCO)C(=O)CO)c1I
-0.682%: max response [9, 14]
inactive: outcome [1] | Potency [2] | activity change, negative = inhibition [3] -8.22% | outcome [4] | Potency [5] > 20.6 µM | Potency [6] > 20.6 µM | Potency [7] | outcome [8] | activity change, negative = inhibition [9] -2.29% | Potency [11] | activity, negative = inhibition ([12]; parasite line A) 7.51% | activity, negative = inhibition ([12]; parasite line B) 8.28% | Potency (C2A) | Potency (CP217) | Potency (CP238) | Potency (CP250) | Potency (CP256) | Potency (FAB9) | Potency (JCK) | Potency (SC27B)
-1.01%: max response [9, 13]

CC1(C)O[C@@H]2C[C@H]3[C@H]4C[C@H](F)C5=CC(=O)CC[C@]5(C)[C@@H]4[C@H](O)C[C@]3(C)[C@]2(C(=O)CO)O1
inactive: outcome [1] | Potency [2] | activity change, negative = inhibition [3] -4.77% | outcome [4] | Potency [7] | outcome [8] | activity change, negative = inhibition [9] -1.62% | Potency [10] | Potency [11] | activity, negative = inhibition ([12]; parasite line A) -10.9% | activity, negative = inhibition ([12]; parasite line B) -1.91% | Potency (C2A) | Potency (CP217) | Potency (CP238) | Potency (CP250) | Potency (CP256) | Potency (FAB9) | Potency (JCK) | Potency (SC27B)
-9.46%: max response [9, 13]
active: Potency [5] 0.00126 µM | Potency [6] 0.0188 µM
-9.41%: max response [9, 14]

O=C(Nc1ccccc1)OC[C@H](CN1CCCCC1)OC(=O)Nc1ccccc1
active: Potency [2] 12.6 µM
inactive: outcome [1] | activity change, negative = inhibition [3] -6.24% | outcome [4] | Potency [5] > 20.6 µM | Potency [6] > 20.6 µM | Potency [7] | outcome [8] | activity change, negative = inhibition [9] -4.16% | Potency [11] | activity, negative = inhibition ([12]; parasite line A) -1.15% | activity, negative = inhibition ([12]; parasite line B) -2.24% | Potency (C2A) | Potency (CP217) | Potency (CP238) | Potency (CP250) | Potency (CP256) | Potency (FAB9) | Potency (JCK) | Potency (SC27B)
-11%: max response [9, 14]
-5.88%: max response [9, 13]

CC[N+](CC)(CC)CC[C@](O)(c1ccccc1)C1CCCCC1
inactive: outcome [1] | Potency [2] | outcome [4] | Potency [5] > 20.6 µM | Potency [6] > 20.6 µM | Potency [7] | outcome [8] | activity change, negative = inhibition [9] -1.33% | Potency [10] | Potency [11] | activity, negative = inhibition ([12]; parasite line B) -24.4% | Potency (C2A) | Potency (CP217) | Potency (CP238) | Potency (CP250) | Potency (CP256) | Potency (JCK) | Potency (SC27B)
active: activity change, negative = inhibition [3] -68.8%
-19.8%: max response [9, 14]
-17.2%: max response [9, 13]
